Measured values published in PubChem BioAssay AID1159580 (chemical genetic matrix, 2015).
About 2,000 (36%) of roughly 5,500 compounds were called active. Not shown: some 18% with an inconclusive outcome. No stated cut-off is given here; in the data, active means normalized growth mostly below about 0.91 (no sharp cut-off); inconclusive means no clear call, values can overlap the other calls; inactive means mostly above about 0.92. This is one part of the list.

Experiment: chemical genetic growth profiling, strain panel (AID 1159580);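 further: tested at 20 µM; growth read once vehicle control cultures reached saturation at 30 °C; 1 = growth at the plate median or of vehicle wells; lower values mean less growth of the strain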
Details: S. cerevisiae deletion strains, growth OD

Measured: normalized growth

CCN(CC)C(=O)N[C@@H]1C=C2c3cccc4[nH]cc(c34)C[C@H]2N(C)C1
inactive: locus YAL040C, strain CLN3, hits give low values 1.08 | locus YCL061C, strain MRC1 (second series), hits give low values 1 | locus YDR363W, strain ESC2, hits give low values 0.989 | locus YER002W, strain NOP16, hits give low values 1 | locus YGR078C, strain PAC10, hits give low values 0.985 | locus YJR075W, strain HOC1, hits give low values 0.983 | locus YMR263W, strain SAP30, hits give low values 0.991 | locus YNL153C, strain GIM3, hits give low values 1.02 | locus YNL175C, strain NOP13, hits give low values 1.01 | locus YNL197C, strain WHI3, hits give low values 1 | locus YNL224C, strain SQS1, hits give low values 0.997 | locus YNL322C, strain KRE1, hits give low values 0.997 | locus YOR083W, strain WHI5 (second series), hits give low values 0.992
